Reference: publication PMC5540273 (PLoS ONE, 2017)

system: DDR2; details: concentration: 1 μM, replicates: in singlicate; n = 1
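Further: KINOMEscan kinase panel screen.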

SMILES	%Inh [%]
Cc1nn2c(=O)cc(N3CCOCC3)nc2n1Cc1cccc(Cl)c1Cl [GSK2342769]	0
CCS(=O)c1ccc(-c2coc3ccc(-c4nnc(C)o4)cc23)cc1 (centres unmarked)	16
COc1cc(Nc2nccc(N3CCC(NC(=O)C(C)c4ccc(Cl)cc4)C3)n2)cc(OC)c1OC (centres unmarked) [GSK1379757]	6
COc1cc2ncn(-c3cc(OCc4ccncc4Br)c(C(N)=O)s3)c2cc1OC [GW854278]	0
Cl.c1ccc(Cn2cnc3cc(Nc4ncnc5ccccc45)ccc32)cc1 [GW272142]	14
CCC(=O)c1c(-c2ccccc2)c2cc(Cl)ccc2c(=O)n1Cc1cc(C(=O)NC2CC2)n(C)n1	29
Nc1nccc2scc(-c3ccc4c(c3)CCN4C(=O)Cc3ccccc3)c12 [GSK2576924]	3
COc1ccc(-c2cc3c(C)nc(N)nc3n([C@H]3CC[C@H](O)CC3)c2=O)cn1	0
Nc1nc(-c2ccccc2F)c(-c2ccnc3ccccc23)s1 [GW560459]	34
COc1cccc(C2=C(N(C)c3ccccc3)C(=O)NC2=O)c1 [SB-334865]	22
CCn1c(-c2nonc2N)nc2ccccc21 [SB-693162/GW549034]	0
COc1cc2nccc(Nc3ccc(OCc4ccc(NC(C)=O)cc4)cc3)c2cc1OC.Cl [GW440135]	45
Cc1ccc(Oc2ccc(Nc3ncnc4cc[nH]c34)cc2C)cn1	0
O=C(Nc1n[nH]c2cc(-c3ccccc3F)ccc12)C1CC1 [SB-733371]	6
O=C1NC(=O)C(c2ccccc2)=C1Nc1cccc(O)c1 [SB-390534]	0
COc1ccc(-c2cc3c(C)nc(N)nc3n([C@H]3CC[C@H](OCCO)CC3)c2=O)cn1	0
Cn1c(=O)c(F)c(Nc2ccc(I)cc2F)c2c(=O)n(OC[C@H](O)CO)cnc21	25
Nc1n[nH]c2ncc(-c3ccccc3)cc12 [SB-517081]	23
CCC(=O)c1c(-c2ccccc2)c2cc(Cl)ccc2c(=O)n1Cc1cc(S(C)(=O)=O)n(CC(N)=O)n1	0
Nc1ncnc2c1ncn2-c1ccc(Cl)cc1 [AH2635]	21
Cc1nnc(-c2ccc3ncn(-c4ccc(S(C)=O)cc4)c3c2)o1 (centres unmarked)	0
COc1cc2ncn(-c3cc(OCc4ccc(S(C)(=O)=O)cc4)c(C(N)=O)s3)c2cc1OC [GW869979]	2
CCC(=O)c1c(-c2ccccc2)c2cc(Cl)ccc2c(=O)n1Cc1ccc(C(=O)O)cc1	34
